Among the test systems are NCI-H23 lung; NCI-H226 lung; NCI-H322M lung; HOP-62 NSCLC; NCI-H460 lung; HOP-92 NSCLC; NCI-H522 lung; A549/ATCC NSCLC; 786-0 renal; COLO 205 colon.
Holding throughout (assay): NCI-60 one-dose screen, 48 h (100 = growth as untreated, 0 = no growth, -100 = all killed)
What all share (conditions): 10 µM unless noted

The panel holds about 83,000 compounds, 20% with a hit somewhere; the sample as a whole holds those more often.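 Cells were grown in 96-well plates and exposed to the test compound at a single concentration for 48 hours; results are reported as percent growth, with values below 10 considered active.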 Values without a mark were called inactive. The source made the active and inactive calls.

In the case of `C=CCn1c(SCC(=O)Nc2ccc(C(=O)/C=C/c3ccc(Cl)cc3)cc2)nnc1-c1ccc(Cl)cc1`, the growth in the assay on NCI-H23 lung is 82.8%; with NCI-H226 lung, 83.1%; with NCI-H322M lung, 110%; in the assay on HOP-62 NSCLC, 78.2%; in the assay with NCI-H460 lung, 99.5%; with HOP-92 NSCLC, 91%. The growth is 68.4% in the assay with NCI-H522 lung, 73.8% with A549/ATCC NSCLC, 93.9% with 786-0 renal and 98.3% in the assay with COLO 205 colon.

Take `O=C(CN1CCN(c2ccccc2)CC1)N1CCN(c2nnc(-c3ccc(Cl)cc3)c(-c3ccc(Cl)cc3)n2)CC1`: the growth was 82.3% in the assay with NCI-H23 lung; 68% in the assay with NCI-H226 lung; 89.9% with NCI-H322M lung; 66% in the assay with HOP-62 NSCLC; 47.9% in the assay with NCI-H460 lung; 71.3% with HOP-92 NSCLC. The growth in the assay with NCI-H522 lung is 59.7%; with A549/ATCC NSCLC it was 54.8%; in the assay with 786-0 renal, 40.1%; in the assay on COLO 205 colon, 51%.

`COc1cccc(OCC(O)CN2CCN(c3ccccc3)CC2)c1` (stereo not given): the growth in the assay on NCI-H23 lung was 106%; in the assay with NCI-H226 lung it was 106%; with NCI-H322M lung, 129%; in the assay on HOP-62 NSCLC, 103%; in the assay with NCI-H460 lung, 114%; with HOP-92 NSCLC it was 129%. Moreover, the growth was 80.3% with NCI-H522 lung, 114% with A549/ATCC NSCLC, 104% in the assay on 786-0 renal and 138% in the assay with COLO 205 colon.

Take `CN(C)c1ccc(/C=C(\C#N)c2nc3ccccc3n2C)cc1`: the growth is 58.9% in the assay with NCI-H23 lung; 77.8% with NCI-H226 lung; 46.5% in the assay on NCI-H322M lung; 89.7% in the assay with HOP-62 NSCLC; 13.8% in the assay with NCI-H460 lung; 86.4% in the assay on HOP-92 NSCLC. The growth is 3.96% (active) in the assay on NCI-H522 lung, 31% with A549/ATCC NSCLC, 47.4% in the assay with 786-0 renal and 19.4% in the assay with COLO 205 colon.

For the compound `c1ccc(C(Nc2ccccn2)(c2ccccc2)c2ccccc2)cc1`, the growth with NCI-H23 lung was 74.6%; in the assay on NCI-H226 lung it was 72.6%; in the assay on NCI-H322M lung, 64.8%; in the assay with HOP-62 NSCLC, 99%; in the assay on NCI-H460 lung, 79.9%; in the assay on HOP-92 NSCLC it was 4.44% (active). For the same compound, the growth in the assay with NCI-H522 lung was 70.7%; in the assay with A549/ATCC NSCLC, 65.9%; with 786-0 renal, 81.4%; in the assay on COLO 205 colon, 90%.

On to `Nc1nc(N)c2c(n1)NC(c1sc(Cl)nc1Cl)CC(c1ccc3c(c1)OCO3)=N2` (stereo not given), for which the growth in the assay with NCI-H23 lung is 39.9%; with NCI-H226 lung, 82.7%; in the assay on NCI-H322M lung it was 72.6%; with HOP-62 NSCLC, 34.5%; in the assay with NCI-H460 lung, 13.2%; in the assay on HOP-92 NSCLC, 56%. Moreover, the growth in the assay with NCI-H522 lung is -28.3% (active); in the assay with A549/ATCC NSCLC it was 36.4%; in the assay with 786-0 renal it was 38.1%; with COLO 205 colon, 7.12% (active).

On to `CC(=O)[C@@]1(O)[C@H](C)C[C@H]2[C@@H]3C=C(C)C4=Cc5c(cnn5-c5ccccc5)C[C@]4(C)[C@H]3[C@@H](O)C[C@@]21C`, for which the growth with NCI-H23 lung is 32.4%; in the assay with NCI-H226 lung it was 63.3%; with NCI-H322M lung it was 75.9%; with HOP-62 NSCLC it was 34.8%; in the assay on NCI-H460 lung, -20.5% (active); with HOP-92 NSCLC it was 13.2%. The growth in the assay with NCI-H522 lung was -2.67% (active); in the assay with A549/ATCC NSCLC it was 14.5%; in the assay on 786-0 renal, -9.28% (active); with COLO 205 colon, -23.8% (active).

Regarding `C#CCNC(=S)N/N=C(\C)c1ccccn1`, the growth in the assay on NCI-H23 lung was 20.1%; with NCI-H226 lung it was 5% (active); in the assay on NCI-H322M lung, -4.06% (active); in the assay on HOP-62 NSCLC it was 26.5%; in the assay with NCI-H460 lung, 4% (active); with HOP-92 NSCLC it was 52.4%. Moreover, the growth was 43.9% with NCI-H522 lung, 23.9% with A549/ATCC NSCLC, 4.03% (active) in the assay with 786-0 renal and 19.6% with COLO 205 colon.

As to `Cc1n(Cc2ccc3ccccc3n2)cc[n+]1Cc1ccc2ccccc2n1`, the growth was 69.8% in the assay with NCI-H23 lung; 88.1% in the assay on NCI-H226 lung; 103% in the assay with NCI-H322M lung; 90.6% in the assay on HOP-62 NSCLC; 95% with NCI-H460 lung; 74.5% with HOP-92 NSCLC. The growth in the assay on NCI-H522 lung was 35.9%; in the assay with A549/ATCC NSCLC, 88.6%; in the assay on 786-0 renal it was 97.8%; with COLO 205 colon it was 33.2%.

Regarding `CCOC(=O)c1ccc(N(CCC(=O)O)C(C)=O)cc1`, the growth is 111% in the assay on NCI-H23 lung; 102% in the assay on NCI-H226 lung; 92.1% with NCI-H322M lung; 108% in the assay with HOP-62 NSCLC; 111% in the assay on NCI-H460 lung; 96.2% in the assay on HOP-92 NSCLC. Moreover, the growth in the assay on NCI-H522 lung is 95%; with A549/ATCC NSCLC it was 104%; in the assay with 786-0 renal it was 104%; in the assay with COLO 205 colon, 119%.

`CCCCCCCCCCCCCC(=S)NCCCC[C@H](NC(=O)OCc1ccccc1)C(=O)Nc1ccccc1`: the growth in the assay on NCI-H23 lung was 37.2%; with NCI-H226 lung, 60.8%; with NCI-H322M lung it was 95.2%; in the assay on HOP-62 NSCLC, 58.4%; in the assay on NCI-H460 lung, 45.5%; with HOP-92 NSCLC, 19.8%. Further, the growth was 27.6% with NCI-H522 lung, 49.3% in the assay on A549/ATCC NSCLC, 48.8% in the assay with 786-0 renal and 55.6% in the assay with COLO 205 colon.

`C=CCn1c(SCC(=O)Nc2ccc(/C(C)=N\O)cc2)nnc1-c1cc(-c2ccc(Cl)cc2)nc2ccccc12`: the growth with NCI-H23 lung is 24.1%; in the assay with NCI-H226 lung, 50.7%; in the assay with NCI-H322M lung, 26.2%; in the assay with HOP-62 NSCLC, 49.6%; in the assay on NCI-H460 lung it was 17.2%; in the assay with HOP-92 NSCLC, 50.4%. Besides, the growth in the assay with NCI-H522 lung is 22.4%; in the assay with A549/ATCC NSCLC, 19.4%; in the assay with 786-0 renal, 23%; in the assay on COLO 205 colon, 27.8%.

For the compound `COc1cc(C2Nc3ccccc3S2)cc(CN2CCOCC2)c1O` (stereo not given), the growth in the assay with NCI-H23 lung is 78.8%; in the assay on NCI-H226 lung it was 92.3%; in the assay on NCI-H322M lung, 116%; in the assay on HOP-62 NSCLC, 86.1%; with NCI-H460 lung, 52.7%; in the assay with HOP-92 NSCLC, 103%. Moreover, the growth in the assay with NCI-H522 lung was -2.67% (active); in the assay with A549/ATCC NSCLC, 73.6%; in the assay with 786-0 renal, 104%; in the assay with COLO 205 colon, 89.6%.

`COc1ccc(C(=O)/C=C/c2cn(-c3ccccc3)nc2-c2cccc(Nc3ccnc4cc(Cl)ccc34)c2)cc1`: the growth in the assay with NCI-H23 lung was 101%; in the assay with NCI-H226 lung, 95.4%; in the assay on NCI-H322M lung it was 101%; with HOP-62 NSCLC, 103%; in the assay with NCI-H460 lung it was 96.6%; in the assay on HOP-92 NSCLC, 64.9%. The growth in the assay with NCI-H522 lung is 96.7%; in the assay with A549/ATCC NSCLC, 95.3%; with 786-0 renal, 99.5%; with COLO 205 colon it was 102%.

Source of the values: PubChem BioAssay (NCI).
